Pf Dd2 inh = qHTS Primary assay for Inhibitors of Plasmodium falciparum Dd2 growth in vitro; actives 4.3% (n = 120,000); P. falciparum Dd2 growth, SYBR Green, 72 h; Potency, µM (highest dose often 28.9 µM), most hits filed as inhibitors; active means well fitted inhibition curve with a large enough effect; further: nearly all actives have a fitted effect of over 65% in size
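Infected erythrocytes (Dd2, 0.3% parasitemia, 2.5% hematocrit final) are added to compound in RPMI-1640/Albumax II medium, grown 72 h at 37C in low oxygen, then lysed with saponin/Triton-X containing SYBR Green and read by fluorescence.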
Of the large screens only hits and unclear results are named; the others gave an inactive call. Shown is part of a subset that was picked to be rich in hits.

O=C(O)C[C@@H]1CCN(C(=O)c2ccccc2)C[C@@H]1CCN1CCN(c2ccccn2)CC1	none
COc1cccc(NC(=O)Cn2c(=O)n(Cc3ccc(F)cc3)c(=O)c3sc4ccccc4c32)c1	none
COc1cc(NC(=O)Cn2cccc2-c2nc(-c3ccc(OC)c(F)c3)no2)cc(OC)c1	none
CC(=O)N1CCc2c(sc(NC(=O)CSc3ccccc3)c2-c2nc3ccccc3s2)C1	Pf Dd2 inh 2µM
COc1ccc(-c2cc3ccc(O)c(CN4CCCC4)c3oc2=O)cc1OC	Pf Dd2 inh 4µM
CN1CC(=O)N(C2CNC2)Cc2c(NC3CC3)ncnc21	none
CCCc1noc(-c2cn(C3CCN(C(=O)c4cccc(N(C)C)c4)CC3)nn2)n1	Pf Dd2 inh 3.55µM
CCN(CC)S(=O)(=O)c1ccc(C(=O)NCCSc2c(-c3ccc(OC)cc3)[nH]c3ccccc23)cc1	Pf Dd2 inh 7.94µM
CC(NC(=O)COc1ccc(NC(=O)C2CC2)cn1)c1cccs1 (stereo unspecified)	none
COCCn1c(CN2C(=O)N(C)C(=O)C2(C)C)nnc1C1CC(N)C1 (stereo unspecified)	none
COc1ccc(-c2c(C)c3ccc(O)c(CN4CCOCC4)c3oc2=O)cc1OC	none
CCn1cc(S(=O)(=O)N2CCC(C(=O)O)(n3cccn3)CC2)cn1	none
O=C1CC(c2cn[nH]c2C(=O)O)c2c(n[nH]c2-c2cccs2)N1 (stereo unspecified)	none
CCOc1ccc(CN(CCc2ccc3c(c2)OCO3)Cc2ccc(CC)cc2)cc1	none
CCC(=O)N1CCN(C2CCN(CCc3ccccc3)C2=O)CC1 (stereo unspecified)	none
COc1cccc2cc(-c3nc(-c4ccc(C)cc4)c(C)s3)c(=O)oc12	none
CCNC(=O)N1CCC(N2C(=O)C3(CCCC3)C2c2ccccc2)CC1 (stereo unspecified)	Pf Dd2 inh 11µM
O=C(Nc1cccc(Cl)c1)c1ccc(N2CC3CC(C2)[C@H]2CCCC(=O)N2C3)nc1 (stereo partly specified)	none
COc1ccc(-c2c(C)c3ccc(O)c(CN4CCN(CCO)CC4)c3oc2=O)cc1OC	none
CCSC1=NC2(CCN(C(=O)NC3CCCCC3)CC2)N=C1c1ccc(OC)cc1	Pf Dd2 inh 7.1µM
Cc1nc(-c2cccs2)cc([C@H]2CN3CC[C@H]2C[C@@H]3CNC(=O)c2ccco2)n1	none
Cc1ccc(-c2nonc2NC(=O)c2ccc(F)cc2)cc1C	none
COCCN1C(=O)c2[nH]nc(-c3cc(C)ccc3O)c2C1c1ccc(C(C)C)cc1 (stereo unspecified)	Pf Dd2 inh 8.9µM
COc1cccc(CNC(=O)[C@@H]2C[C@@H](O)CN2C2CCN(C(=O)Cc3ccc(Cl)cc3)CC2)c1	Pf Dd2 inh 13µM
O=C(Cc1ccncc1)N1CCC(N2C(=O)C3(CCCCC3)C2c2ccccc2)CC1 (stereo unspecified)	none
CC(C)(C)c1ccc(CSC2=Nc3ccccc3C3=NC(CC(=O)NCc4cccs4)C(=O)N23)cc1 (stereo unspecified)	none
Cc1ccc(NC(=O)N2C[C@@H](F)C[C@H]2C(=O)N2CCc3ccccc3C2)cc1Cl	none
COc1ccc(-c2cc([C@H]3CN4CC[C@H]3C[C@@H]4CNC(=O)NCc3ccccc3)n(C)n2)cc1	none
CC(=O)N1CCc2[nH]cnc2C12CCN(C(=O)c1ccn3nnnc3c1)CC2	none
Cc1ccc(-c2noc([C@@H]3Cc4nc[nH]c4CN3Cc3ccc(N(C)C)cc3)n2)cc1	none
CN1CCC(OC2CCN(C(=O)c3ccc(Br)o3)CC2)CC1	none
O=C(NC1CCN(c2cc(-c3ccccc3)[nH]n2)CC1)c1ccsc1	none
COC[C@@H]1CN(Cc2ccc(C)cn2)C[C@H]1C(=O)NC1CC1	none
Cc1cn2nnc(C(=O)N3CCC(C(=O)Nc4cccc(F)c4)CC3)c2c(=O)[nH]1	none
COc1ccc2c(c1)C1(CCN(C(=O)NC3CCCCC3)C1)C(=O)N2C (stereo unspecified)	none
CCCN(CCC)C(=O)CSc1c2c(nc3ccc(Cl)cc13)CCCC2	none
O=C(C1CCc2nnc(C3CCN([S+](=O)([O-])c4ccccc4)CC3)n21)N1CCN(c2ncccn2)CC1 (stereo unspecified)	none
CCN(CC)CCCNc1cc(-c2ccccc2)nc(C)n1	none
COc1ccc(S(=O)(=O)c2c(Nc3cccc(C)c3C)sc(C(=O)c3ccccc3)c2N)cc1	Pf Dd2 inh 10µM
Cc1nc(-c2cccs2)cc([C@H]2CN3CC[C@H]2C[C@@H]3CNS(C)(=O)=O)n1	none
Cc1ncc2c(c1CNC(=O)c1cccc(N3CCOCC3)c1)CCNC2	none
Cc1ccc(C)c(CNC(=O)CCc2conc2-c2cccc(F)c2)c1	none
COCc1nc(C2CCCN(C(=O)CC3CCCC3)C2)no1 (stereo unspecified)	none
CC1CCN(CCCNC(=O)C2CCCN(Cc3ccncc3)CCC(=O)NCC2)CC1 (stereo unspecified)	none
COCC(=O)NC[C@H]1C[C@@H]2CCN1C[C@@H]2c1cc(-c2ccccc2OC)nc(C)n1	none
COc1ccccc1NC(=O)Cn1nc2c(cc1=O)CN(C(C)=O)CC2	none
CC1=C[C@@H](CN2CCC[C@H]2CO)[C@H](C(C)C)C[C@H]1Cc1nnc(-c2cncn2C)o1	none
COc1cccc(CN2Cc3c(CN(C)Cc4ccccc4)nnn3CCC2=O)c1	Pf Dd2 inh 10µM
Cc1ncc2c(c1CNC(=O)COc1ccc(F)cc1)CCNC2	none
CN(C)c1ccc(CN2Cc3[nH]cnc3C[C@H]2c2nc(-c3ccccc3)no2)cc1	none
CCCSC1=NC2(CCN(C(=O)NC3CCCCC3)CC2)N=C1c1ccc(OC)cc1	Pf Dd2 inh 11µM
COc1ccc(C(=O)N2CC3(CCN(C)CC3)c3cc(OC)c(OCc4ccccc4)cc32)cn1	none
Cc1noc(-c2ccco2)c1C(=O)NCc1ccc(F)cc1F	none
Cn1cc(CN2CCN(C(=O)c3c[nH]c4ccccc34)CC2)ccc1=O	none
Cc1ccc(C)c(NC2=C(c3ccc(C(F)(F)F)cc3)C(=O)c3ccccc32)c1	Pf Dd2 inh 1.4µM
CN(CC1CCN(CCc2ccc(F)cc2)CC1)C1CCN(Cc2cccnc2)CC1	Pf Dd2 inh 6.31µM
COc1cccc(CNC(=O)[C@@H]2C[C@@H](O)CN2C2CCN(C(=O)c3cccc(OC)c3)CC2)c1	none
Cc1nc(-c2ccco2)cc([C@H]2CN3CC[C@H]2C[C@@H]3CNC(=O)C2CC2)n1	none
CN1CCC(N[C@H]2C[C@@H](Cc3cc(-c4ccccc4)on3)C2(C)C)CC1	Pf Dd2 inh 3.98µM
O=C(Nc1cccc(F)c1)N1Cc2[nH]cnc2C[C@H]1c1nc(-c2ccc(C(F)(F)F)cc2)no1	none
CCCCN1C(=O)c2[nH]nc(-c3ccccc3O)c2C1c1ccc(OCc2ccccc2)c(OC)c1 (stereo unspecified)	Pf Dd2 inh 11µM
O=C(c1ccc(F)cc1)N1CCC(C(=O)O)(c2ccccc2)CC1	none
COc1ccc(C(=O)NC2CC2)c(OC2CCN(Cc3cccc(SC)c3)CC2)c1	none
COC(=O)CC1C(=O)NCCN1C(=O)c1ccc2nc(C3CCCCC3)oc2c1 (stereo unspecified)	none
COc1ccc(CN2CC(Oc3ccc(F)cc3F)C2)cc1	none

Assay outcomes (PubChem)
